Source: PubChem BioAssay (EPA / NIEHS)
Calls of active or inactive are those of the source. How the source made its calls: active means hit-call score of the fitted dose curve at least 0.9, where 1 is the maximum; inactive means score below 0.9.

Assay: ATG_M_06_CIS: Attagene CIS-FACTORIAL HepG2 Assay for M06 Transcription Factor (Internal Marker) (AID 2282950)
Conditions: HepG2 Attagene CIS-FACTORIAL M06 internal marker reporter; actives raise or lower the signal
Description: ATG_CIS is a cell-based, multiplexed-readout assay that uses HepG2, a human liver cell line, with measurements taken at 24 hours after chemical dosing in a 24-well plate.ATG_M_06_CIS is one of 52 assay component(s) measured or calculated from the ATG_CIS assay. It is designed to make measurements of mRNA induction, a form of inducible reporter, as detected with fluorescence intensity signals by Reverse transcription polymerase chain reaction (RT-PCR) and Capillary electrophoresis technology.Data from the assay component ATG_M_06_CIS was analyzed into 1 assay endpoint. This assay endpoint, ATG_M_06_CIS, was analyzed with bidirectional fitting relative to DMSO as the negative control and baseline of activity. Using a type of inducible reporter, measures of mRNA for gain or loss-of-signal activity can be used to understand the background control at the transcription factor-level as they relate to the gene . Furthermore, this assay endpoint can be referred to as a secondary readout, because this assay has produced multiple assay endpoints where this one serves a background control function. To generalize the intended target to other relatable targets, this assay endpoint is annotated to the background measurement intended target family, where the subfamily is internal marker.
Human liver HepG2 cells are transiently transfected with multiple reporter transcription units (MRTUs) in 6-well plates using FuGene 6 reagent (Roche; 3 ml FuGene/1 mg DNA). The MRTU constructs are regulated by a cis-regulating element (promoter). […] A major difference between the CIS and TRANS system is that in CIS activities of endogenous TFs are measured, whereas the TRANS assay evaluates changes in activities of exogenous, chimeric NR-Gal4 proteins. […] At the end of 24 hour incubation, total RNA was isolated using TriZol reagent (Invitrogen). The isolated RNA is then reverse-transcribed using oligo(dT) primer and Mo-MLV reverse transcriptase (Invitrogen) with DNAse I (Ambion) treatment for 30 min. The one-tenth of the produced cDNA was amplified by PCR using Taq DNA polymerase (Invitrogen) and two reporter sequence-specific primers. The PCR products were fluorescently labeled by primer extension with 6-arboxyfluorescein (6-FAM) 5'-labeled reporter sequence-specific primer (2 min at 95 C, 20 s at 68 C and 10 min at 72 C) and these products were digested with 5U of HpaI (New England Biolabs) for 2h at 37 C. The fragments were purified using Qiaquick PCR columns (Qiagen), analyzed on an ABI 3130xL genetic analyzer (Applied Biosystems) with peak positions identified by using a set of X-rhodamine (ROX)-labeled MapMarker1000 molecular weight standards (BioVentures). The raw capillary electrophoresis data was processed using Attagraph software (Attagene).

outcome, inactive:
Oc1cccc2c(O)cccc12, C=COC(=O)C(C)(C)CCCCCC, CC(C)CCOCCC(C)C, CCC(=O)C=Cc1ccc(OC)cc1, CC1=CC(=O)c2ccccc2C1=O, O=C(Nc1cccc([N+](=O)[O-])c1)c1cc2ccccc2cc1O, CN(C)c1ccc(C(=C2C=CC(=[N+](C)C)C=C2)c2ccccc2)cc1, c1ccc2c(c1)CCC2, FC(F)(F)C1(F)C(F)(F)C(F)(F)C(F)(F)C(F)(C(F)(F)F)C1(F)F (stereo not given), CCCCCCCC(OC)OC, CC1CCC(CO)CC1 (stereo not given), O=C(OC(=O)C(F)(F)C(F)(F)F)C(F)(F)C(F)(F)F, CCO[Si](C)(C)OCC, O=C1OC2(c3ccccc31)c1cc(I)c(O)c(I)c1Oc1c2cc(I)c(O)c1I, Oc1ccc(Cc2ccccc2O)cc1, Cc1[nH]nc2c1N=C(c1ccccc1Cl)c1cc([N+](=O)[O-])ccc1N2, OCCN1CN(CCO)CN(CCO)C1, Cc1cncc(C)c1, FC(OC(F)(F)C(F)(F)C(F)(F)F)C(F)(F)F (stereo not given), Nc1ccn([C@@H]2O[C@H](CO)[C@@H](O)C2O)c(=O)n1 (stereo not given in full), O=S(=O)(O)c1ccccc1, Oc1c(Cl)cc(Cl)cc1Sc1cc(Cl)cc(Cl)c1O, CC(C)(C)c1ccc(CCC=O)cc1, CCc1cccc(CC)c1N(COC)C(=O)CS(=O)(=O)O, Cc1ccc(S(=O)(=O)O)cc1, NC(C(F)(F)F)C(F)(F)F, Cn1sccc1=O, C[C@]12CC[C@@H]3c4ccc(O)cc4CC[C@H]3[C@@H]1CC[C@@H]2OC(=O)CCC1CCCC1, Cc1ccc(C(=O)c2ccccc2)cc1, O=c1cc(-c2ccccc2)oc2ccc3ccccc3c12, CC(C)[C@@H]1CC[C@@H](C)C[C@H]1O, CCOC=C(C(=O)OCC)C(=O)OCC, c1cc2cccc3c4cccc5cccc(c(c1)c23)c54, CCOCCOCC, Cc1ccc(C)c(S(=O)(=O)O)c1, CCN(CCC#N)c1ccccc1, O=C(O)CCC(F)(F)C(F)(F)C(F)(F)C(F)(F)C(F)(F)C(F)(F)F, c1cc[nH]c1, O=C(O)c1cccc(C(=O)O)n1, COCN(COC)c1nc(N(COC)COC)nc(N(COC)COC)n1
